High-throughput results from PubChem BioAssay.
TDP1 cell CPT: growth inhibition of DT40 Tdp1-/-;hTDP1 cells with camptothecin (screen for TDP1 inhibitors). chicken DT40 Tdp1-/-;hTDP1 cells + 20 nM CPT, ATP luminescence, 48 h. Potency, µM (highest dose often 46.2 µM), for the others: at the highest dose activity change, negative = growth inhibition, most hits filed as inhibitors. 12% of 420,000 active. AID 686979; further: potency means the concentration at half of the fitted maximal effect; nearly all actives have a fitted effect of over 55% in size
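Cell growth measured by CellTiter-Glo luminescence after a minimum 48 h, 37 C compound exposure with 20 nM CPT in Tdp1-knockout DT40 cells stably expressing hTDP1, seeded 400/well; qHTS titration format.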
HT1080-NT tox: kills 2HG-producing HT-1080-NT fibrosarcoma cells; HT-1080-NT fibrosarcoma viability, CellTiter-Glo ATP luminescence, 48 h; Potency, µM (top dose mostly 46.1 µM), without a hit: top-dose activity, negative = less viability, usual class: cytotoxic; 1.6% of 360,000 active; AID 686970;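 further: NT is the 2HG producing partner of a matched IDH1 knockdown line; potency means the concentration at half of the fitted maximal effect; 0% = DMSO-treated cells and -100% = media-only wells without cells; nearly all actives have a fitted effect of over 55% in size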
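750 cells/well, RPMI + 5% FBS; 2 h settle, compound pin-transfer, 48 h at 37 degrees C. CellTiter-Glo 10 min RT, luminescence. Normalized to DMSO and media-only wells.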
DT40 TDP1 no CPT: qHTS for Inhibitors of human tyrosyl-DNA phosphodiesterase 1 (TDP1): qHTS in cells in absence of CPT; AID 686978, 2013; 15% of 420,000 active; DT40 Tdp1-/- hTDP1 cells, no CPT, ATP luminescence, 48 h; Potency, µM (doses to about 46.2 µM), without a hit: top-dose activity change, negative = growth inhibition, actives largely listed as inhibitors; further: potency means the concentration at half of the fitted maximal effect; nearly all actives have a fitted effect of over 55% in size
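Seeded 400 DT40-hTDP1 cells/well (vehicle DMSO, no 20 nM CPT); pinned compounds; ≥48 hr at 37 °C; CellTiter-Glo luminescence as viability measure.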
IL1B secr inh: inhibitors of inflammasome signaling (IL-1 beta secretion); 4.7% of 360,000 active; activity change, % at 57.5 µM; THP-1 LPS/ATP IL-1B secretion, AlphaLISA, 16 h; hits give low values; in the data active means activity change below about -50%; inconclusive means mostly about -30% to -49%
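THP-1 cells pretreated 1 hr with compounds (up to 57.5 uM final), then stimulated with LPS (250 ng/mL final) plus ATP (1.25 mM final); secreted IL-1B measured by AlphaLISA after 16 hr, decreased signal indicating inhibition.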
HT1080 IDH1KD tx: kills HT-1080 cells with IDH1 knockdown. 2% of 360,000 active. HT-1080 IDH1 knockdown viability, ATP luminescence, 48 h. Potency, µM (doses to about 46.1 µM), for inactives: top-dose activity, negative = toxicity, most hits filed as cytotoxic;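 further: potency means the concentration at half of the fitted maximal effect; 0% = DMSO wells and -100% = cell-free medium wells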
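IDH1KD HT-1080 cells, 750/well, RPMI + 5% FBS; compound pinned after 2 h settling; 48 h, 37 °C; CellTiter-Glo luminescence; % activity normalised to DMSO and no-cell wells; curves fitted, classed by r2 and efficacy.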
Numbers without * were called inactive; [ ] = dose if it differs, or a comment. Hits are enriched below; roughly 19% of the tested compounds scored in any of these assays. Unless noted, the call rests on the fitted dose curve; in most records, active means well fitted curve in the direction sought with a large enough effect; inconclusive means small, poorly fitted or top-dose-only effect, or another doubt; inactive means no such curve, though single readings can be large; an effect the other way counts as inactive or inconclusive. Unless noted, on the % scale 0 is the no-effect control and ±100 the full control effect.

Screening O=C(CSc1nc(-c2ccc(F)cc2)[nH]c1-c1ccc(F)cc1)Nc1ccc2c(c1)OCO2 returned TDP1 cell CPT 16.4µM* and DT40 TDP1 no CPT 23.1µM*.
`CCn1c(NCc2ccc(OC)c(OC)c2)nc2ccccc21` gave TDP1 cell CPT inconclusive and DT40 TDP1 no CPT 9.2µM*.
For CCn1nccc1C(=O)Nc1ccc(C)c(C)c1 the results were TDP1 cell CPT 1.7%, HT1080-NT tox -20.9%, DT40 TDP1 no CPT -9.0%, IL1B secr inh -7.6 and HT1080 IDH1KD tx -12.5%.
`CCOC(=O)c1cc(C)sc1NC(=O)CSC1=NCCS1` gave TDP1 cell CPT inconclusive, HT1080-NT tox -11.8%, DT40 TDP1 no CPT -25.5%, IL1B secr inh -61.0* and HT1080 IDH1KD tx -3.3%.
`O=C1CCN(Cc2cccn2-c2ccccn2)CCN1Cc1ccccc1C(F)(F)F` gave TDP1 cell CPT -4.7%[9.04 µM] and DT40 TDP1 no CPT -14.4%.
Cc1cccc(N/C=C/c2onc(C)c2[N+](=O)[O-])c1 was read as TDP1 cell CPT inconclusive, HT1080-NT tox -7.2%, DT40 TDP1 no CPT 9.2µM*, IL1B secr inh 2.9 and HT1080 IDH1KD tx -5.3%.
Screening Nc1nnc(SCC(=O)Nc2sc3c(c2C(=O)c2ccccc2)CCCC3)s1 returned TDP1 cell CPT inconclusive, HT1080-NT tox -2.4%, DT40 TDP1 no CPT 16.4µM*, IL1B secr inh -2.5 and HT1080 IDH1KD tx -22.2%.
For COc1ccccc1CNC(=O)C1CCN(S(=O)(=O)c2cn(C)cn2)CC1 the results were TDP1 cell CPT 0.2% and DT40 TDP1 no CPT inconclusive.
Screening COc1ccc(CCNC(=O)COC(=O)C2=NNC(=O)CC2)cc1 returned TDP1 cell CPT -13.0%, HT1080-NT tox -0.2%, DT40 TDP1 no CPT -23.0%, IL1B secr inh -9.3 and HT1080 IDH1KD tx -4.1%.
Screening COc1ccc(CCNC(=O)CCc2ccc(S(=O)(=O)NCC(C)C)cc2)cc1OC returned TDP1 cell CPT -9.2%, HT1080-NT tox -1.5%, DT40 TDP1 no CPT -3.9%, IL1B secr inh 15.6 and HT1080 IDH1KD tx -3.9%.
`C[C@@H]1CN([C@@H](C)CO)C(=O)c2cccc(NC(=O)C3CCCCC3)c2O[C@@H]1CN(C)Cc1ccc(Cl)c(Cl)c1` gave TDP1 cell CPT 10.3µM*, HT1080-NT tox inconclusive, DT40 TDP1 no CPT 20.6µM*, IL1B secr inh -90.4* and HT1080 IDH1KD tx inconclusive.
`CCCCCC(=O)N(O)C1CC(=O)N(c2ccccc2)C1=O` (configuration not stated) gave TDP1 cell CPT 3.26µM*, HT1080-NT tox -18.3%, DT40 TDP1 no CPT 4.61µM*, IL1B secr inh -26.0 and HT1080 IDH1KD tx -24.5%.
`O=C(CN1CCN(Cc2ccccc2)CC1)Nc1ccc(Br)cc1` gave TDP1 cell CPT inconclusive, HT1080-NT tox 9.1%, DT40 TDP1 no CPT 20.6µM*, IL1B secr inh -8.4 and HT1080 IDH1KD tx -3.1%.
CCC(=O)N1CCc2cc(CNS(=O)(=O)c3ccc(NC(=O)CC(C)C)cc3)ccc21 was read as TDP1 cell CPT 20.6µM* and DT40 TDP1 no CPT 18.4µM*.
`C/C(=N/NC(=O)Cc1cccs1)c1ccco1` gave TDP1 cell CPT inconclusive, HT1080-NT tox 13.2%, DT40 TDP1 no CPT 23.1µM*, IL1B secr inh -1.5 and HT1080 IDH1KD tx 14.3%.
COc1cccc(N2C(=NC(=O)CCc3ccccc3)SC3CS(=O)(=O)CC32)c1 (configuration not stated) was read as TDP1 cell CPT 0.8%, HT1080-NT tox -0.4%, DT40 TDP1 no CPT 15.8%, IL1B secr inh 9.3 and HT1080 IDH1KD tx 1.7%.
`CC(NC(=O)COC(=O)CN1C(=O)C2CCCCC2C1=O)c1ccccc1` (configuration not stated) gave TDP1 cell CPT -25.6%, HT1080-NT tox 1.9%, DT40 TDP1 no CPT -14.2%, IL1B secr inh -4.9 and HT1080 IDH1KD tx 8.5%.
CCC(C)(C)NC(=O)CN(C(=O)C(=O)Nc1ccc2c(c1)OCCO2)C1CC1 was read as TDP1 cell CPT 4.8%, HT1080-NT tox -4.2%, DT40 TDP1 no CPT -9.5%, IL1B secr inh -2.4 and HT1080 IDH1KD tx -4.1%.
For Cc1cccc(N=Cc2[nH]c3ccc(Br)c(Cl)c3c2O)c1 the results were TDP1 cell CPT 25.9µM*, HT1080-NT tox inconclusive, DT40 TDP1 no CPT inconclusive, IL1B secr inh 43.4 and HT1080 IDH1KD tx -0.6%.
Screening COc1ccc(OC)c(-c2csc(NC(=O)CSc3ccccc3)n2)c1 returned TDP1 cell CPT inconclusive, HT1080-NT tox -1.2%, DT40 TDP1 no CPT 13µM*, IL1B secr inh inconclusive and HT1080 IDH1KD tx 1.0%.
Screening Cc1nn(CC(=O)NCCCN2CCCC2)c(=O)c2nn(-c3ccccc3)c(C)c12 returned TDP1 cell CPT 1.7%, HT1080-NT tox 7.6%, DT40 TDP1 no CPT 33.9%, IL1B secr inh -10.2 and HT1080 IDH1KD tx 9.6%.
Cc1cccc(C)c1NC(=O)COC(=O)CCc1c[nH]c2ccccc12 was read as TDP1 cell CPT -21.0%, HT1080-NT tox 3.2%, DT40 TDP1 no CPT -6.1%, IL1B secr inh 0.2 and HT1080 IDH1KD tx -0.5%.
`CSc1ccc(CN(C)C(=O)C(Cc2ccccc2)NC(=O)c2ccccc2)cc1` (configuration not stated) gave TDP1 cell CPT inconclusive, HT1080-NT tox -1.6%, DT40 TDP1 no CPT inconclusive, IL1B secr inh 8.1 and HT1080 IDH1KD tx -1.9%.
For COc1ccccc1CCC(=O)NNC(=O)Cn1nc(C)cc1C the results were TDP1 cell CPT 5.5%, HT1080-NT tox 3.7%, DT40 TDP1 no CPT 0.4%, IL1B secr inh -5.5 and HT1080 IDH1KD tx 11.2%.
`O=C(NC1CCN(Cc2ccc3ccccc3c2)CC1)c1ccccc1` gave TDP1 cell CPT 18.4µM*, HT1080-NT tox -3.9%, DT40 TDP1 no CPT 18.4µM*, IL1B secr inh -15.6 and HT1080 IDH1KD tx 5.9%.
`COc1ccc(-c2nnc(SCc3ccccn3)n2C)cc1` gave TDP1 cell CPT 29.1µM*, HT1080-NT tox -2.9%, DT40 TDP1 no CPT inconclusive, IL1B secr inh 11.1 and HT1080 IDH1KD tx 20.9%.
`CN(Cc1ccccc1)C(=O)COc1ccccc1Cl` gave TDP1 cell CPT -7.8%, HT1080-NT tox -7.7%, DT40 TDP1 no CPT inconclusive, IL1B secr inh -13.1 and HT1080 IDH1KD tx 14.0%.
`CCOC(=O)N1CCN(C(=O)c2oc3ccc(S(=O)(=O)N(CC)CC)cc3c2C)CC1` gave TDP1 cell CPT inconclusive, HT1080-NT tox 3.8%, DT40 TDP1 no CPT inconclusive, IL1B secr inh 53.3 and HT1080 IDH1KD tx -11.0%.
Screening O=C(CSc1n[nH]c(-c2ccncc2)n1)Nc1ccccc1C(F)(F)F returned TDP1 cell CPT 18.4µM*, HT1080-NT tox 5.8%, DT40 TDP1 no CPT 10.3µM*, IL1B secr inh 32.4 and HT1080 IDH1KD tx 4.6%.
For CCc1cc(=O)oc2c3c(cc(OCC(=O)NCc4ccccn4)c12)OC(C)(C)CC3 the results were TDP1 cell CPT 23.1µM*, HT1080-NT tox 0.1%, DT40 TDP1 no CPT inconclusive, IL1B secr inh -21.8 and HT1080 IDH1KD tx -3.1%.
